Data reported in PubChem BioAssay AID651843 (National Center for Advancing Translational Sciences (NCATS), 2012).
The other results are listed elsewhere or left out. Inconclusive results are not listed. Values without a mark were called inactive. Calls come from the whole dose curve; as a rule, active = well fitted inhibition curve with a large enough effect; inconclusive = small, poorly fitted or top-dose-only effect; inactive = no such curve, though single readings can be large or run the other way.

experiment: qHTS Assay for Inhibitors of MBNL1-poly(CUG) RNA binding: Counterscreen HTRF assay; details: His-Menin/biotin-MLL peptide TR-FRET counterscreen; series mostly up to 57.6 µM; activity, negative = inhibition: at the top concentration
Source text: NIH Chemical Genomics Center [NCGC] NIH Molecular Libraries Probe Production Centers Network [MLPCN] MLPCN Grant: R03 MH087421-01 Assay Submitter (PI): Charles Thornton NCGC Assay Overview: Expanded CTG repeats in the 3' untranslated region of the DM protein kinase (DMPK) gene causes type I myotonic dystrophy (DM1). DM1 is a multi-systemic disease with a prevalence of 1/7000. Clinical features include myotonia, progressive muscle weakness and wasting, cardiac arrhythmia, insulin resistance, hypersomnolence, cataracts, and other symptoms. The pathogenic effect of expanded CTG repeats stems from deleterious effects of the mutant transcript. CUGexp mRNA accumulates in nuclear foci and sequesters proteins of the muscleblind family, of which MBNL1 is the most common family member in skeletal muscles. […] This brings the terbium label within close proximity to XL665 to allow time-resolved fluorescence resonance energy transfer (TR-FRET). […]
This assay uses a ratiometric measurement of TR-FRET binding assay with His-Menin and Biotin-MLL peptide. […] (3) Add 1 ul of 0.22 ng/ul terbium labeled anti-His antibody (0.055 ng/ul final concentration) (4) Add 1 ul of 20 nM streptavidin-XL665 (5 nM final concentration) (5) Incubate 60 min at room temperature (6) Detect the assay plate in a EnVision plate reader (PerkinElmer) with Ex=340 nm, Em1=665 nm and Em2=545 nm.

| SMILES | activity, negative = inhibition |
| --- | --- |
| CCOC(=O)c1c(C)[nH]c2c1-c1ccccc1C(=O)C2=O | 4.75% |
| NCCC[C@H](N)CC(=O)N[C@H]1CNC(=O)[C@H]([C@H]2C[C@H](O)NC(N)=N2)NC(=O)/C(=C/NC(N)=O)NC(=O)[C@H](CO)NC(=O)[C@H](CO)NC1=O | -2.75% |
